# Measured values as given in PubChem BioAssay AID720522 (National Center for Advancing Translational Sciences (NCATS), 2013).
# The campaign covered roughly 1,400 compounds. About 60 (4%) were called active. Another 7% or so got no clear call; they are omitted. The call rests on the fitted dose curve; in most records, active means well fitted inhibition curve with a large enough effect; inconclusive means small, poorly fitted or top-dose-only effect; inactive means flat fitted curve, though single readings scatter. These entries were drawn from the full list. Where a call stands in place of a potency, no number is given.
# Target: Luciferin 4-monooxygenase (Photinus pyralis) (UniProt P08659)
# Sequence (P08659 whole entry, looked up): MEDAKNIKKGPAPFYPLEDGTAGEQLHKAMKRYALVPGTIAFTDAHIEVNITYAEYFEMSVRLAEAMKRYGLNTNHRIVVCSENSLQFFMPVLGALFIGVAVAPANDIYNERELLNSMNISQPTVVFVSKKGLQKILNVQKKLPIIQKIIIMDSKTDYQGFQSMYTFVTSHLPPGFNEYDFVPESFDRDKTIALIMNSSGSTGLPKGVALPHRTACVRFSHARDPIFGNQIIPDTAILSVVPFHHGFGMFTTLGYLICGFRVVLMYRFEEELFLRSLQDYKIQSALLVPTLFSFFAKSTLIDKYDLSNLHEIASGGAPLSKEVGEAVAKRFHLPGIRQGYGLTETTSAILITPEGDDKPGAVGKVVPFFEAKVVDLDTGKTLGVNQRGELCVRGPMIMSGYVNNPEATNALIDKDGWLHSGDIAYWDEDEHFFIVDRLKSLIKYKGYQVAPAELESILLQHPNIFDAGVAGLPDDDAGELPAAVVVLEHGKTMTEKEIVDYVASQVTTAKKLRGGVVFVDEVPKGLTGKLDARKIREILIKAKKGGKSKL
# Assay: Nrf2 qHTS screen for inhibitors: Purified Fluc Biochemical Counterscreen for Hit Validation; further: nearly all actives have a fitted effect of over 65% in size
# Details: purified firefly luciferase, luminescence inhibition; series mostly up to 57.5 µM
# From the text: Nrf2 is a transcription factor that maintains cellular redox homoestasis and protects cells from xenobiotics. Nrf2 binds to the antioxidant response element (ARE) to induce gene expression of a broad spectrum of genes that encode for antioxidants. […] Finding a small molecule that act as an inhibitor of Nrf2 function would represent a novel therapeutic target that could lead to improvement in survival of patients undergoing chemo- and/or radio- therapy.
# A biochemical assay in 1536 well format was developed and utilized to remove compounds that inhibit the luciferase reporter (Fluc) rather than the Nrf2 enzyme. Inhibition of this assay = false positive inhibition of Nrf2.
# NIH Chemical Genomics Center [NCGC]
# NIH Molecular Libraries Probe Centers Network [MLPCN]
# Assay Submitter (PI): Shyam Biswal, Johns Hopkins University
# [1] Shibata T., et al., Genetic alteration of Keap1 confers constitutive Nrf2 activation and resistance to chemotherapy in gallbladder cancer. Gastroenterology, 2008.
# [2] Sjoblom T., et al., The consensus coding sequences of human breast and colorectal cancers. Science, 2006.
# Three microliter of substrate solution containing 50mM Tris acetate, 13.3 mM Mg-acetate, 0.01mM ATP, 0.01% Tween, 0.05% BSA and 0.01mM D-Luciferin (Sigma, #L9504) was dispensed into 1536 well white solid bottom assay plate (Greiner Bio, #789173-F). Twenty-three nanoliter of compounds dissolved in DMSO at different concentrations was added to the plate using a Kalypsys 1536-pin tool. Then 1 uL of firefly luciferase reagent containing 50mM Tris-acetate and 0.04uM P. pyralis luciferase (Sigma, #L9506) was added. The final DMSO concentration was maintained at 0.56%. Luminescence signal was acquired using the PerkinElmer Viewlux plate reader after incubation at room temperature for 10 minutes.
# Potency means the concentration at half of the fitted maximal effect.
row,Structure (SMILES),Potency
1,CC(C)Cn1c(N)c(C(=O)COC(=O)CN2C(=O)C3CC=CCC3C2=O)c(=O)n(C)c1=O (stereo not drawn),inactive
2,C[n+]1ccc(/C=C/c2c[nH]c3ccccc23)cc1,inactive
3,CC1CCN(S(=O)(=O)c2ccc(NC(=O)C3CC(=O)N(c4ccccc4)C3)cc2)CC1 (stereo not drawn),inactive
4,Cc1ccc(S(=O)(=O)N2CCN(c3ncnc4ccccc34)CC2)cc1,inactive
5,C=CCC1(CC=C)CCCN1C(=O)c1cc(COc2ccc(-n3cncn3)cc2)on1,inactive
6,OCCCNc1nccc(-c2cc(Nc3cccc(Cl)c3)ncn2)n1,inactive
7,O=C(CSc1nnc2c(n1)[nH]c1ccccc12)NC1CCCCC1,inactive
8,CC(=O)Nc1ccc(Nc2c3ccccc3nc3ccccc23)cc1,inactive
9,COc1ccc(CCNC(=O)c2ccc(CS(=O)(=O)c3ccc(Br)cc3)o2)cc1OC,inactive
10,O=C(CN1C(=O)c2ccccc2S1(=O)=O)N1CCc2ccccc21,4.26 µM (active)
11,N#CC(C#N)=CN=c1ccn(Cc2ccc(Cl)cc2Cl)cc1,inactive
12,O=C(Nc1ccncc1)c1c(F)cccc1F,inactive
13,Cc1cc(C)c(-c2csc(NC(=O)CCCc3nc4ccccc4c(=O)[nH]3)n2)c(C)c1,inactive
14,Cc1oc2c(F)c(F)c(F)c(F)c2c1S(=O)(=O)Nc1cccc(C(F)(F)F)c1,inactive
15,O=C(Nc1ccc(Br)cn1)C1CCN(S(=O)(=O)c2cccs2)CC1,inactive
16,COc1ccc(CCNc2cc(N3CCN(C(=O)c4ccccc4OC)CC3)ccc2[N+](=O)[O-])cc1OC,inactive
17,COc1ccc(C(=O)C[n+]2ccc(N)c(C)c2C)cc1,inactive

row,Structure (SMILES),Potency
1,CC(=O)N1c2ccc(S(=O)(=O)N3CCCC(C(=O)Nc4cccc(Cl)c4)C3)cc2CC1C (stereo not drawn),inactive
2,COCCn1c(SCC(=O)Nc2ccccc2F)nc2c(c1=O)SCC2,inactive
3,CCNS(=O)(=O)c1ccc(CCC(=O)N2CCN(c3cc(Cl)ccc3C)CC2)cc1,inactive
4,CC[C@H]1CN2CCc3cc(OC)c(OC)cc3[C@@H]2C[C@@H]1C[C@H]1NCCc2cc(OC)c(OC)cc21,inactive
5,COc1cccc(-c2nnc(NC(=O)c3ccc(S(=O)(=O)N(CC(C)C)CC(C)C)cc3)o2)c1,inactive
6,Cc1cccc(N2CCN(C(=O)CCS(=O)(=O)c3ccc4c(c3)NC(=O)C(C)S4)CC2)c1C (stereo not drawn),inactive
7,CC1CCCN(S(=O)(=O)c2ccc(C(=O)Nc3nnc(-c4ccncc4)o3)cc2)C1 (stereo not drawn),inactive
8,CN(Cc1cccnc1)C(=O)c1cc(COc2ccc3ncccc3c2)on1,inactive
9,CC(=O)N1CCCc2cc(S(=O)(=O)N3CCCC(C(=O)N4CCN(c5cccc(Cl)c5)CC4)C3)ccc21 (stereo not drawn),inactive
10,O=C(CCC(=O)N1CCN(S(=O)(=O)c2ccc(Cl)cc2)CC1)NCc1cccc(C(F)(F)F)c1,inactive
11,CCC(C)N1C(=O)S/C(=C/c2ccc(Sc3nc4ccccc4[nH]3)o2)C1=O (stereo not drawn),inactive
12,O=C1C=C(c2ccnc3cc(Cl)ccc23)C[C@@H](c2ccc3c(c2)OCO3)C1,inactive
13,CC(=O)OC(C)C[N+](C)(C)C (stereo not drawn),inactive
14,Cc1csc[n+]1CCC1CCCCC1,inactive
15,O=c1[nH]c(SCc2cccc(F)c2)nc2ccccc12,inactive
16,CCOC(=O)c1cnc(-n2nc(C)cc2C)nc1NNc1cc(C)nc(-c2ccccc2)n1,inactive
